The whole screen tested about 200,000 compounds, of which about 3,000 (1.5%) were called active.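 Rule for the calls: active = inhibition above about 50% when tested at 10 µM (limit read from the data); inactive = the rest.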 The full list was thinned out, with actives kept by preference.
target: Luciferin 4-monooxygenase (Photinus pyralis) (UniProt P08659); test: firefly luciferase enzyme inhibitors, primary screen, artefact control for luciferase-based inhibitor screens, biochemical, luminescence, ATPLite (AID 1006); conditions: 10 min, at 10 µM, active compounds read high
Sequence (P08659 whole entry, looked up): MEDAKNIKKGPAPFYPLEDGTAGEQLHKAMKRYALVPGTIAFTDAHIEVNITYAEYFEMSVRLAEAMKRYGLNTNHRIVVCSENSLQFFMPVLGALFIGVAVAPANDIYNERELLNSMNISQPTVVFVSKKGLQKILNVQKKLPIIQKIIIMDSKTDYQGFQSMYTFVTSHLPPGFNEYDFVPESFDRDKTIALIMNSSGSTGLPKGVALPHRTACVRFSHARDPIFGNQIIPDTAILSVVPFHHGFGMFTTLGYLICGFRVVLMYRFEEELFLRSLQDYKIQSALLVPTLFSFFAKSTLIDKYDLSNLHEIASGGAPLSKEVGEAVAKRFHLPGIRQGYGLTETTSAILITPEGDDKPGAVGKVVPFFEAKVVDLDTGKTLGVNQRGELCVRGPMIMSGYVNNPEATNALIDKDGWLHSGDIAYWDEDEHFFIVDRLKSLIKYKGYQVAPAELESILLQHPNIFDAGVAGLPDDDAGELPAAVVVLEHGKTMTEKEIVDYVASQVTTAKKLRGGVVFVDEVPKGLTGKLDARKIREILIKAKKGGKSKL

inhibition, active:
Cc1cccc(N2C(=O)c3cccnc3C2=O)c1 68.5%, Cc1ccc(-c2cn3cc(C)ccc3n2)cc1 95.9%, CCOc1ccc(-c2ccc(SCC(=O)N3CCOCC3)nn2)cc1 84.4%, O=c1c2c(nc3n1CCCCC3)sc1c(O)cccc12 60.4%, Cc1ccc2nc(-c3cccc(Br)c3)cc(C(=O)Nn3cnnc3)c2c1 78.1%, O=C(Oc1ccc(-c2nc(-c3ccccn3)no2)cc1)c1ccccc1 65.5%, CC(=C/c1ccccc1)/C=N/NC(=O)c1cc(C)oc1C 78.3%, COc1cccc(CNC(=O)c2n[nH]c3ccccc23)c1 51.1%, O=c1oc(-c2ccco2)nc2sc3c(c12)CCCCC3 82.9%, Cc1cccc(-n2c(C)cc(/C=N\NC(=O)c3cccs3)c2C)c1 50.3%, CC(C)(C)c1csc(NC2=NS(=O)(=O)c3ccccc32)n1 77.2%, COc1ccc(-c2cn3cccnc3n2)cc1 59.3%, CCc1ccc(-c2cc(C(=O)NN3CCN(C)CC3)c3ccccc3n2)cc1 63%

inhibition, inactive:
COc1cccc(C(=O)NCCSc2ccc(Br)cc2)c1 2.1%, CC(CC(=O)C1C(C)C=CCC1(C)C)NNC(N)=O (stereo not given) -6.1%, COc1ccc(C(=O)NC(=S)Nc2ccc(N3CCCC3)cc2)cc1OC -14.5%, Cc1cccc2cc3c(N)c(C(=O)N4CCCc5ccccc54)sc3nc12 -1.8%, CC(Oc1ccccc1)C(=O)Nc1oc(-c2ccco2)c(-c2ccco2)c1C#N (stereo not given) -6.2%, COc1ccc(/C=C/C(=O)Nc2ccc3c(c2)OCCO3)cc1OC 10.1%, Cc1ccc(-c2cc(C(=O)NCc3cn(C)nc3C)c3cc(Br)ccc3n2)cc1 10.9%, COc1ccc(-n2ncc3c(N4CCc5ccccc54)ncnc32)cc1 41.9%, N/C(=N\OC(=O)Cc1ccc([N+](=O)[O-])cc1)c1ccccn1 9.6%, CCC(C)(C)c1ccc(OCC(=O)N(C)C)c(C(C)(C)CC)c1 -6.6%, CCc1nnc(NC(=O)[C@@H](NC(=O)c2cccc(C)c2)C(C)C)s1 -3.8%, CS(=O)(=O)Nc1cccc(-c2cn3ccccc3n2)c1 16.8%, CC/C(O)=C1\C(=O)CC(C)(C)CC1=NCCc1nc2ccccc2[nH]1 -2.7%, Cc1ccc(-c2csc(SCC(=O)Nc3cc(C)on3)n2)cc1 -4.8%, COc1ccc(NC(=O)C2CCCN(S(=O)(=O)c3cccc4cccnc34)C2)cc1 (stereo not given) -0.5%, CN1CCCC(OC(=O)COc2ccc(Br)cc2)C1 (stereo not given) -7.7%, O=C(Cc1cccc2ccccc12)Nc1ccc2oc(-c3ccccc3)nc2c1 2.6%, Cc1ccnc2nc(C(=O)Nc3nnc(-c4ccccc4)o3)nn12 -2.4%, COc1nc(-c2ccc(Cl)cc2)ccc1-c1noc(-c2cccs2)n1 -3.8%, CCN(CC)c1ccc(C(=O)N/N=C/c2ccc(N3CCOCC3)cc2)cc1 -7%, O=C(C1=C[C@H](C2CC2)C[C@H](OCc2ccc(CO)cc2)O1)N1CCN(Cc2ccccc2)CC1 -13.1%, CCCOC(=O)c1[nH]c2c(c1C)C(=O)CC(c1cc(OC)c(OC)c(OC)c1)C2 (stereo not given) -2.3%, O=C(/C=C/c1ccccc1)c1ccoc1 14%, CC1CN(C(=S)SCC(=O)c2ccccc2)CC(C)O1 (stereo not given) 4.3%, Cc1ccc(C)c(N2C(=O)CS/C2=N\NC(=O)c2ccccc2Cl)c1 -0.5%, CC(=O)Nc1ccc(NC(=O)CSc2nnc(COc3ccccc3C)n2CC2CCCO2)cc1 (stereo not given) -2.3%, CC(C)(C)C1C/C(=C/c2ccco2)C(=O)/C(=C/c2ccco2)C1 (stereo not given) -5.4%, Cc1ccc(C(=O)N/C(=C/c2cccs2)C(=O)NCC2CCCO2)cc1 (stereo not given) 0.4%, Cc1cc(=O)oc(C)c1C(=O)N1CCCCC1 -6.7%, CCCOC(=O)Nc1ccccc1C(N)=O -2.5%, COc1ccc(C2Nc3ccccc3C(=O)N2c2ccc(Cl)cc2)cc1Cn1cc([N+](=O)[O-])cn1 (stereo not given) -5.8%, COc1ccc(C)cc1-n1nnnc1SCc1nc2ccccc2c(=O)[nH]1 0.3%, Cc1noc(C)c1/C=N/Nc1ccc2ccccc2n1 13.4%, CCC1C=C(c2ccccc2)C=CN=C1N(CC)CC (stereo not given) -5%, Cc1nc2cc(NC(=O)NCc3ccccc3)ccc2o1 12%, CC(=O)N1CCN(CC(=O)Nc2ccc(SC(F)F)cc2)CC1 -4.2%, Cc1cc(Cl)ccc1NC(=S)N1CCC(C(N)=O)(N2CCCCC2)CC1 -2.1%, FC(F)(F)c1cnc(Oc2ccccc2-c2nnc(-c3ccc(Cl)cc3)o2)c(Cl)c1 -1.6%, CCC(=O)Nc1cccc(NC(=O)c2cccnc2)c1 -0.5%, O=C(Oc1cccc(NC2=NS(=O)(=O)c3ccccc32)c1)c1ccncc1 -2.8%, Cc1ccc(CCCOC(=O)C[N+]2(C)CCCCC2)cc1 -3.7%, Cc1ccc(Cc2nc(-c3cccc(C)c3)no2)cc1 2.3%, CCCCC(NC(=O)c1cccc(Br)c1)C(=O)O (stereo not given) 0.5%, CCc1cccc(C)c1NC(=S)N(CCCN1CCN(C)CC1)Cc1cccs1 -0.5%, CC1=NN(C(=O)c2ccc(Br)cc2)C(O)(c2ccccc2)C1 (stereo not given) -3.1%, O=C(CSc1ccc2nnc(-c3ccccc3)n2n1)N1CCCc2ccccc21 4.5%, CSc1ccccc1NC(=O)CN(C)CC(=O)Nc1ccc(Cl)cc1[N+](=O)[O-] 1.5%, O=C(Oc1ccccc1Cl)c1ccc(N2CCOCC2)c([N+](=O)[O-])c1 -14.3%, O=C1CC(c2ccccc2)=NN1c1ccc([N+](=O)[O-])cc1 -2.5%, O=C(/C=C/c1ccc2c(c1)OCO2)NCc1ccc(F)cc1 1.2%, COc1cccc(N(CC(=O)Nc2cccc(N(C)S(C)(=O)=O)c2)S(C)(=O)=O)c1 -3.8%, COc1ccc(Nc2nc(NCc3ccco3)nc(N/N=C/c3ccccc3Cl)n2)cc1 -1.1%
